# Shown are actives, neighbours in structure and some others; about 2.9% of the full set was active somewhere.
# H9c2 TAG inh: reduces triacylglycerol accumulation in H9c2 cells | Nile Red lipid (TAG) fluorescence; cells loaded with 200 µM oleic acid | inhibition, % at 12.5 µM | actives 0.66% (n = 230,000) | AID 651582;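 active = pattern-corrected inhibition of lipid staining of at least 50% with the nuclear-stain viability signal not falling by more than 50%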;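 also: 0% = DMSO wells and 100% = triacsin C control wells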
# APOBEC3G inh: inhibitors of human APOBEC3G DNA deaminase; actives 0.28% (n = 330,000); inhibition, % at 20 µM; recombinant A3G, ssDNA deamination FAM/TAMRA fluorescence;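 active = inhibition of at least 40% at 20 µM, with no more than 30% in the related APOBEC3A deaminase screen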;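 also: plate controls were DMSO wells with A3G for no effect and wells lacking A3G enzyme for full effect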
# Target sequence (Q9HC16 whole entry, looked up): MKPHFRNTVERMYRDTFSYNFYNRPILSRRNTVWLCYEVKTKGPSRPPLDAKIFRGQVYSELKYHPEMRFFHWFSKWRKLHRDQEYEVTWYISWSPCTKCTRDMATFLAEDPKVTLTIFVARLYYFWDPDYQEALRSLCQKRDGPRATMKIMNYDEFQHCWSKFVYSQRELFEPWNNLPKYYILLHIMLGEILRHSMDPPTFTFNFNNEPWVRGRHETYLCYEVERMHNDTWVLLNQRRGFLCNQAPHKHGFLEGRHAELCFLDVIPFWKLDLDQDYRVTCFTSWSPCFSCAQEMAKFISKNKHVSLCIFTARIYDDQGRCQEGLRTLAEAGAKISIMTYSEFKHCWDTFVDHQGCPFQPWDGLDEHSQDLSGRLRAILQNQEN
# NadD block: blocks S. aureus nicotinate mononucleotide adenylyltransferase | purified NadD enzyme, colorimetric absorbance read-out | inhibition, % at 20 µM | actives 0.78% (n = 360,000); in the data active = inhibition above about 26%
# A3A deaminase: inhibitors of human APOBEC3A DNA deaminase. recombinant A3A, FAM/TAMRA ssDNA deamination fluorescence. actives 0.41% (n = 330,000). P31941. inhibition, % at 20 µM;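 active = at least 40% inhibition at 20 µM here, with at most 30% in a related deaminase screen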;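 also: plate controls were A3A with DMSO for no effect and wells lacking A3A enzyme for full effect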
# Target sequence (P31941 whole entry, looked up): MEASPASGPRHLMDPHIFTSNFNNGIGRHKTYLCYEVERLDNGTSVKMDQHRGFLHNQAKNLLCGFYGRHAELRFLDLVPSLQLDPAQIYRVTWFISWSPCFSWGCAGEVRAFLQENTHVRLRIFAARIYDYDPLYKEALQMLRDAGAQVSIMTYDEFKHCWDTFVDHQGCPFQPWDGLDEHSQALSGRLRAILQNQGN
# Cardio protect: modulators protecting cardiomyocytes from myocardial damage | H9c2 cardiomyocytes, H2O2 injury protection, ATPLite, 2 h | protection from H2O2 cell death, % at 20 µM | actives 0.63% (n = 360,000);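 active = compounds giving at least 50% protection of heart cells from peroxide-induced death in the single-dose screen, raw or plate-pattern-corrected value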;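 also: 0% = DMSO wells with peroxide and 100% = DMSO wells without peroxide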
# PfGluPho inh: PfG6PD (Plasmodium falciparum) enzyme inhibition; PfGluPho enzyme, NADPH resazurin-diaphorase fluorescence; inhibition, % at 20 µM; actives 0.78% (n = 350,000);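 active = inhibition reaching at least a set limit at 20 µM in the primary screen, cut at about 59% in these data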;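 also: 0% = DMSO wells with substrate and 100% = DMSO wells lacking glucose-6-phosphate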
# * hit, by the source's call; / = no result shown; ! = not confirmed by another sample.
SMILES,H9c2 TAG inh,APOBEC3G inh,NadD block,A3A deaminase,Cardio protect,PfGluPho inh
CCOC(=O)CNS(=O)(=O)c1cc(-c2nnc(Nc3ccc4c(c3)OCO4)c3ccccc23)ccc1C,/,-10.3,11.1,-2.0,25.9,42.6
COc1cc(/C=N/NC(=O)c2cccnc2)ccc1OS(=O)(=O)c1ccc(F)cc1,/,-3.2,-5.4,-5.5,84.8*,12.6
C/C(=N/NC(=O)c1cc(-c2ccc(Cl)s2)[nH]n1)c1ccco1,-7.2,2.4,5.5,1.9,-3.8,15.5
O=C(C[C@@H]1C/C=C/CC[C@@H](Cc2ccc(F)cc2)C(=O)O[C@@H](c2ccccc2)CNC1=O)NCCO,-6.9,-9.2,-3.9,-2.1,58.6*,10.4
O=S(=O)(c1ccc(F)c(Cl)c1)N1CCN(C/C=C/c2ccccc2)CC1,-21.0,0.2,-4.0,0.4,-11.4,14.3
COc1ccccc1-n1c(SCC(=O)Nc2ccc(NC(C)=O)cc2)nc2c([nH]c3ccccc32)c1=O,9.2,0.2,0.2,0.6,9.8,-3.8
Cn1c(CNc2ccc(Cl)cc2)nc2ccccc21,-16.0,-4.8,8.4,-3.2,-6.2,23.2
CN(C)N1C(N)=C(C#N)C(c2ccccc2F)C2=C1CC(C)(C)CC2=O (stereo not drawn),/,-12.0,0.1,-7.2,-1.0,-3.4
c1ccc(Cn2nnnc2C(c2cccnc2)N2CCN(C3CCCCC3)CC2)cc1 (stereo not drawn),/,0.4,5.4,-1.6,79.1*,-5.5
COc1ccc(-c2cc(C(=O)N(C)Cc3nc4ccccc4c(=O)[nH]3)c3ccccc3n2)cc1OC,19.1,-6.6,8.2,-2.4,66.2*,18.4
C/C(=N/NC(=O)c1cccs1)c1cccc(N)c1,15.9,-7.5,7.2,0.1,35.4,4.7
O=C(O)C1CCCCN1C(=O)c1ccc(S(=O)(=O)N2CCCC2)cc1 (stereo not drawn),4.2,-12.0,-3.2,-5.5,4.2,-4.9
CCCC(=O)NC(c1ccco1)c1cc([N+](=O)[O-])c2cccnc2c1O (stereo not drawn),-0.7,12.2,6.7,27.0,55.0*,12.0
CC(=O)Nc1cccc(/C(C)=N/NC(=O)c2cccs2)c1,15.2,-3.7,-1.5,-4.8,59.1*,-24.3
CS(=O)(=O)c1cccc(NC(=O)C2CCCN2S(=O)(=O)c2ccc(F)cc2)c1 (stereo not drawn),/,-0.4,0.2,2.1,0.3,2.5
Cc1[nH]n(-c2nc(-c3ccc(Cl)cc3)cs2)c(=O)c1N=Nc1ccc(O)cc1,/,-2.8,36.7*,0.6,79.9*,1.2
Cc1ccc(C(=O)C2CCN(S(=O)(=O)c3ccc(C(=O)O)cc3)CC2)cc1,/,-5.5,-5.4,-0.7,-2.1,-17.8
Cc1ccc(-c2csc3nc4c5ccccc5c(NCCCN5CCOCC5)nn4c(=O)c23)cc1,/,-1.5,/,-0.3,/,/
CCOC(=O)C1=C(C)NC(C)=C(C(=O)OCC)C1C(=O)OCC(=O)NC(C)C,8.7,-2.5,-1.8,-3.4,57.1*!,1.0
COc1cccc(/C=N/NC(=O)C(=O)NCc2cccnc2)c1O,/,-6.7,1.3,-3.8,79.4*,-27.9
C/C(=N\OCc1nc2ccccc2c(=O)n1/N=C/c1cc([N+](=O)[O-])ccc1O)c1ccccc1,22.0,-5.7,31.8*,-9.1,1.2,-10.8
COC(=O)CCC(=O)OC1(C)C(=O)C=C2C=C(C3CC3)N(C3CCCC3)C=C2C1=O (stereo not drawn),20.3,-6.9,-7.4,-4.1,5.4,53.0
On1ccccc1=S,100.5,/,2.9,/,-34.0,75.4*
Clc1nc2sccn2c1/C=N/n1cnc2ccccc21,/,-6.8,1.1,-1.2,65.8*,7.8
Cc1ccc(-c2csc3nc4c5ccccc5c(NCCCN(C)C)nn4c(=O)c23)cc1,59.3*,-0.1,28.6,5.2,-24.1,2.0
SMILES,H9c2 TAG inh,APOBEC3G inh,NadD block,A3A deaminase,Cardio protect,PfGluPho inh
CCON1C(=O)C2(CCCCC2)C(=O)C12C=CCCC2 (stereo not drawn),-20.6,/,1.7,/,0.7,4.8
CCCCn1c(N)c(N(CC(C)C)C(=O)Cc2ccc3c(c2)OCCO3)c(=O)[nH]c1=O,-8.8,-7.6,0.7,6.6,-0.8,-11.0
O=C(Cc1n[nH]c(=O)c2ccccc12)NCc1ccc(Cl)cc1,-3.3,-4.4,0.4,-2.4,67.1*,-2.7
N#CCC(=O)N/N=C/c1c2ccccc2cc2ccccc12,-1.5,-3.7,-3.1,-3.7,7.5,8.1
COc1ccc(C(=O)NCc2nnc(SCC(=O)NC3CCCC3)o2)cc1,/,-2.4,-6.0,-0.8,-5.5,14.5
Cc1nn(-c2ccccc2)c2c1C(c1ccc([N+](=O)[O-])cc1)N1C(=N2)C(=O)Nc2ccccc21 (stereo not drawn),-36.5,-0.1,10.8,-3.4,43.4,-1.2
Cn1c(=O)c2c(ncn2CCOC(=O)C(C)(C)Oc2ccc(Cl)cc2)n(C)c1=O,1.4,/,-0.3,/,4.2,-0.9
O=C1N[C@H](Cc2ccccc2)COC(=O)[C@@H](Cc2ccc(F)cc2)C/C=C\C[C@H]1CC(=O)N(CCO)Cc1ccccc1,9.8,-5.9,-7.1,-0.1,57.5*,-10.6
O=C(CCNC(=O)C1CCN(S(=O)(=O)c2ccccc2)CC1)NCCc1cccc(F)c1,/,-3.6,-2.5,-1.0,1.9,15.0
Cc1cc(=O)c2c(O)c(O)ccc2o1,-11.5,8.7,-0.6,4.7,50.4*,28.3
O=C(NCc1cccc(F)c1)c1[nH]c(C(F)(F)F)nc1-c1ccccc1,/,/,-3.0,/,-7.7,/
CC(NC(=O)CSc1nc2sc3c(c2c(=O)n1-c1ccccc1)CCCC3)c1ccccc1 (stereo not drawn),/,-2.6,32.8*,-4.6,6.1,-1.5
CCOC(=O)CSC1=NC(=O)/C(=C\c2ccc(Cl)cc2)S1,-18.2,-0.3,3.1,0.8,-25.2,28.5
COc1cccc(/C=C2/SC(=S)N(CC(=O)Nc3nnc(C)s3)C2=O)c1,6.3,/,39.4*,/,7.5,-16.1
O=C(CSc1ncccn1)N1CCN(C(=O)CSc2ncccn2)CC1,/,-4.1,-5.3,-3.0,1.6,-4.6
Cc1cc(C)c(S(=O)(=O)/N=C2\C=C(Nc3ccc(C(=O)O)cc3)C(=O)c3ccccc32)c(C)c1,/,-0.4,31.0*,11.1,-19.3,56.7
O=[N+]([O-])c1ccc(Sc2cccc[n+]2[O-])c2nonc12,101.7*,/,-5.7,/,-18.1,115.0*
CC1(C)CC2C1CCC1(O)CC2(C)CCC1N(O)c1ccc(C(=O)NCCO)cn1 (stereo not drawn),0.2,-4.4,-1.4,-0.4,50.8*,34.4
COc1cc(/C=N/NC(=O)c2cc(-c3ccccc3)nc3ccccc23)ccc1O,/,3.9,12.1,1.4,21.0,-3.2
Cc1cc(NC(=O)COC(=O)Cn2[nH]c(=O)c3ccccc3c2=O)c([N+](=O)[O-])cc1C,-0.3,-4.8,8.2,-1.0,92.7*,6.2
CCC1=NN2C(=N)/C(=C/c3ccc(OS(=O)(=O)c4ccccc4)c(OC)c3)C(=O)N=C2S1,/,10.4,82.0*,0.5,1.4,-7.8
CCCCCCn1c(CN2CCN(C(=O)OCC)CC2)nc2c1c(=O)n(C)c(=O)n2C,/,-3.5,-0.6,0.4,3.5,-12.6
COc1cccc(NC(=O)CN(C)C(=O)CCCc2nc3ccccc3c(=O)[nH]2)c1,-14.2,-2.2,-3.5,-2.4,64.2*,0.9
